Inconclusive results are not listed. Where a call stands in place of a potency, no number is given. Activity calls are given as the source filed them. Calls follow the shape of the dose curve; as a rule, active = well fitted cell-killing curve with a large enough effect; inconclusive = small, poorly fitted or top-dose-only effect, or effect the other way; inactive = flat fitted curve, though single readings scatter.

The results in this text go back to PubChem BioAssay (NCATS).

The subject of the assay is HeLa. The assay is described as follows: Primary qHTS to identify gynecologic anti-cancer compounds using libraries of approved drugs and bioactive compounds (AID 1345084). Also: nearly all actives have a fitted effect of over 55% in size. The note with it: Gynecologic cancer cell panel viability, ATPlite luminescence, 48 h; series mostly up to 57.5 µM. In short, it runs like this:
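Five-point cytotoxicity, 48 h drug exposure at 37 C, 5% CO2, on cells seeded 16 h beforehand. ATP content read by ATPlite luminescence.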
In the case of `Nc1ccc(N)c([N+](=O)[O-])c1`, the Potency entry was “inactive”.

As to `CC(C)n1cnc2c(Nc3cccc(Cl)c3)nc(NCCO)nc21`, the Potency result was “inactive”.

Consider `COc1ccc(-c2c(C)c(C(=O)NN3CCCCC3)nn2-c2ccc(Cl)cc2Cl)cc1`, for which the Potency result is “inactive”. For `O=C(CC1NCCC[C@H]1O)Cn1cnc2cc(Br)c(Cl)cc2c1=O` (stereo partly drawn) the value was “inactive”; for `Cc1c(C(=O)NCCCO)cnn1-c1nc(-c2cccc(C(F)(F)F)c2)cs1`, “inactive”; for `C[C@@H](O[C@H]1OCCN(Cc2n[nH]nc2CN(C)C)[C@H]1c1ccc(F)cc1)c1cc(C(F)(F)F)cc(C(F)(F)F)c1`, “inactive”. For `CC[C@H](C)[C@H]1O[C@]2(CC[C@@H]1C)C[C@@H]1C[C@@H](C/C=C(\C)[C@@H](O[C@H]3C[C@H](OC)[C@@H](O[C@H]4C[C@H](OC)[C@@H](O)[C@H](C)O4)[C@H](C)O3)[C@@H](C)/C=C/C=C3\CO[C@@H]4[C@H](O)C(C)=C[C@@H](C(=O)O1)[C@]34O)O2` the value was “inactive”.

Regarding `CCC(=O)Nc1cccc(Oc2nc(Nc3ccc(N4CCN(C)CC4)cc3OC)ncc2Cl)c1`, the Potency entry was “inactive”. `O=C(Nc1cccc(C(F)(F)F)c1)c1ccccc1NCc1ccncc1`: the Potency result was “inactive”. For `COc1cc2nc(-c3cc(F)ccc3O)nc(N[C@@H]3CNC[C@H]3C(C)(C)O)c2cc1OC` the value was “inactive”. The result for `Cc1cc(CN)cc(C)c1NC(=O)c1ccc(-c2cc(Cl)ccc2Cl)o1` reads “inactive”; that for `c1ccc(-c2cnc(Nc3ccc(OCCN4CCCC4)cc3)s2)cc1`, “inactive”. The result for `C=C1C(=O)O[C@@H]2/C=C(/C)CC3C=C(C[C@H](OC(=O)/C(C)=C\C)[C@@H]12)C(=O)O3` (stereo partly drawn) reads “inactive”.
